Inconclusive results are not listed. Active and inactive are the calls of the source. How the source made its calls: active means hit-call score of the fitted dose curve at least 0.9, where 1 is the maximum; inconclusive means response in the unintended direction; inactive means score below 0.9.

The assay relates to TPO (gene 7173). The assay is described as follows: CCTE_GLTED_hTPO: CCTE's human Thyroperoxidase (hTPO) Inhibition Assay, Great Lakes Toxicology and Ecology Division (GLTED) Lab. On the procedure:
CCTE_GLTED_hTPO is a cell-free, single-readout assay designed to test the inhibitory activity of chemicals toward human thyroperoxidase (TPO) protein. Uninhibited enzyme converts Amplex UltraRed to a fluorescent product. Measurements were taken 0.5 hour after chemical dosing in a 96-well plate. CCTE_GLTED_hTPO is the assay component measured from the CCTE_GLTED_hTPO assay. It is designed to make measurements of enzyme activity, a form of enzyme reporter, as detected with […] by Fluorescence technology.Data from the assay component CCTE_GLTED_hTPO was analyzed at the assay endpoint CCTE_GLTED_hTPO in the positive analysis fitting direction relative to DMSO as the negative control and baseline of activity. Using a type of enzyme reporter (the Amplex UltraRed assay), loss-of-signal activity can be used to understand decreased peroxidase activity in the presence of excess […]. To generalize the intended target to other relatable targets, this assay endpoint is annotated to the 'oxidoreductase' intended target family, where the subfamily is 'peroxidase'.
[…]
In general, AC50 refers to the midpoint of the concentration-response curve, whichever way the signal moves. For `CN(C(=O)C(F)(F)C(F)(F)C(F)(F)F)[Si](C)(C)C`, the AC50 is 59.5 µM (active).

For `O=C(O)C(F)(F)C(F)(F)C(F)(F)C(F)(F)C(F)(F)C(F)(F)C(F)(F)C(F)(F)Cl`, the AC50 was 278 µM (active).

`O=C(Cl)C(F)(F)C(F)(F)C(F)(F)C(F)(F)C(F)(F)C(F)(F)F`: the AC50 is 48.3 µM (active).

As to `O=S(=O)(OCC(F)(F)F)C(F)(F)C(F)(F)C(F)(F)C(F)(F)F`, the concentration at half-maximal activity (AC50) is 42.2 µM (active).

In the case of `O=C(Cl)C(F)(F)C(F)(F)C(F)(F)C(=O)Cl`, the AC50 was 150 µM (active).

For `O=C(O)C(F)(F)C(F)(F)C(F)(F)C(F)(F)C(F)(F)C(F)(F)C(F)(F)C(F)(F)C(F)(F)C(F)F`, the result was inactive.

Consider `FC(F)(F)C(F)(F)C(F)(F)C(F)(F)C(F)(F)C(F)(F)C(F)(F)C(F)(F)CCS`, for which the AC50 was 50 µM (active).

For `O=C(O)C(F)(OC(F)(F)C(F)(OC(F)(F)C(F)(OC(F)(F)C(F)(F)C(F)(F)F)C(F)(F)F)C(F)(F)F)C(F)(F)F` (centres undefined), the half-maximal activity concentration (AC50) is 0.0612 µM (active).

With `Cn1cc[nH]c1=S`, the half-maximal activity concentration (AC50) is 0.127 µM (active).

On to `O=C(Cl)C(F)(F)C(F)(F)C(F)(F)C(F)(F)C(F)(F)C(F)(F)C(F)(F)C(F)(F)F`, for which the result was inactive.

Regarding `FC(F)=C(F)C(F)(F)C(F)(F)C(F)(F)C(F)(F)C(F)(F)C(F)(F)F`, the AC50 is 30.9 µM (active).

On to `O=C(O)C(F)(OC(F)(F)C(F)(OC(F)(F)C(F)(F)C(F)(F)F)C(F)(F)F)C(F)(F)F` (centres undefined), for which the AC50 is 13.1 µM (active).

As for `O=S(=O)(Cl)C(F)(F)C(F)(F)C(F)(F)C(F)(F)C(F)(F)C(F)(F)C(F)(F)C(F)(F)F`, the AC50 was 276 µM (active).

On to `FC(F)(F)C(F)(F)C(F)(F)C(F)(F)C(F)(F)C(F)(F)CCS`, for which the result was inactive.
